# Results: the supplement of paper PMC8728848
# Many of the other results were omitted from the sample, so the strongest signals are more common in it than they were.
# Key:
# Test in all cases: glycan array binding signal (z-score within array); higher = stronger binding
# Details in all cases: glycan notation: IUPAC condensed, linker removed
# [1] = target: Fuc(a1-2)Gal(b1-3)GalNAc(b1-4)[Neu5Ac(a2-3)]Gal(b1-4)Glc
# Procedure, shortened: (§1)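 Glycan array data were curated from 3228 arrays in the Consortium for Functional Glycomics database and kept only where the protein sequence was available. Glycan names were converted to IUPAC-condensed notation, and columns mapping to the same glycan were averaged. The binding signal is a within-array Z-score, averaged across arrays of the same protein sequence at different concentrations or buffers and across linkers. Negative Z-scores can be read as non-binding.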
# [2] = target: Fuc(a1-2)Gal(b1-3)[Fuc(a1-4)]GlcNAc(b1-3)[Fuc(a1-3)[Gal(b1-4)]GlcNAc(b1-6)]Gal(b1-4)Glc
# Procedure, shortened: as §1
# [3] = target: Fuc(a1-2)Gal(b1-4)GlcNAc(b1-2)Man(a1-3)[Fuc(a1-2)Gal(b1-4)GlcNAc(b1-2)Man(a1-6)]Man(b1-4)GlcNAc(b1-4)GlcNAc
# Procedure, shortened: as §1
# [4] = target: Fuc(a1-2)Gal(b1-4)GlcNAc(b1-2)Man(a1-3)[Fuc(a1-2)Gal(b1-4)GlcNAc(b1-2)Man(a1-6)]Man(b1-4)GlcNAc(b1-4)[Fuc(a1-6)]GlcNAc
# Procedure, shortened: as §1
# [5] = target: Fuc(a1-2)Gal(b1-4)GlcNAc(b1-3)Gal(b1-4)GlcNAc(b1-3)Gal(b1-4)GlcNAc
# Procedure, shortened: as §1
# [6] = target: Fuc(a1-2)Gal(b1-4)[Fuc(a1-3)]GlcNAc(b1-2)Man(a1-3)[Fuc(a1-2)Gal(b1-4)[Fuc(a1-3)]GlcNAc(b1-2)Man(a1-6)]Man(b1-4)GlcNAc(b1-4)GlcNAc
# Procedure, shortened: as §1
# [7] = target: Fuc(a1-2)Gal(b1-4)[Fuc(a1-3)]GlcNAc(b1-3)GalNAc
# Procedure, shortened: as §1
# [8] = target: Fuc(a1-2)[Gal(a1-3)]Gal(b1-4)GlcNAc
# Procedure, shortened: as §1
# [9] = target: Fuc(a1-2)[Gal(a1-3)]Gal(b1-4)GlcNAc(b1-2)Man(a1-3)[Fuc(a1-2)[Gal(a1-3)]Gal(b1-4)GlcNAc(b1-2)Man(a1-6)]Man(b1-4)GlcNAc(b1-4)GlcNAc
# Procedure, shortened: as §1
# [10] = target: Fuc(a1-2)[Gal(a1-3)]Gal(b1-4)GlcNAc(b1-2)Man(a1-3)[Fuc(a1-2)[Gal(a1-3)]Gal(b1-4)GlcNAc(b1-2)Man(a1-6)]Man(b1-4)GlcNAc(b1-4)[Fuc(a1-6)]GlcNAc
# Procedure, shortened: as §1
# [11] = target: Fuc(a1-2)[Gal(a1-3)]Gal(b1-4)[Fuc(a1-3)]GlcNAc(b1-3)GalNAc
# Procedure, shortened: as §1
# [12] = target: Fuc(a1-2)[GalNAc(a1-3)]Gal
# Procedure, shortened: as §1
# [13] = target: Fuc(a1-2)[GalNAc(a1-3)]Gal(b1-3)GalNAc(a1-3)[Fuc(a1-2)]Gal(b1-4)GlcNAc
# Procedure, shortened: as §1
# [14] = target: Gal(a1-3)Gal(b1-3)GlcNAc(b1-2)Man(a1-3)[Gal(a1-3)Gal(b1-3)GlcNAc(b1-2)Man(a1-6)]Man(b1-4)GlcNAc(b1-4)GlcNAc
# Procedure, shortened: as §1
# [15] = target: Gal(a1-3)Gal(b1-4)[Fuc(a1-3)]GlcNAc(b1-2)Man(a1-3)[Gal(a1-3)Gal(b1-4)[Fuc(a1-3)]GlcNAc(b1-2)Man(a1-6)]Man(b1-4)GlcNAc(b1-4)GlcNAc
# Procedure, shortened: as §1
# [16] = target: Gal(b1-3)GlcNAc(b1-2)Man(a1-3)[Gal(b1-3)GlcNAc(b1-2)Man(a1-6)]Man(b1-4)GlcNAc(b1-4)GlcNAc
# Procedure, shortened: as §1
# [17] = target: Gal(b1-3)GlcNAc(b1-2)Man(a1-3)[Gal(b1-3)GlcNAc(b1-2)Man(a1-6)]Man(b1-4)GlcNAc(b1-4)[Fuc(a1-6)]GlcNAc
# Procedure, shortened: as §1
# [18] = target: Gal(b1-3)[Fuc(a1-4)]GlcNAc(b1-3)Gal(b1-4)GlcNAc
# Procedure, shortened: as §1
# [19] = target: Gal(b1-3)[Neu5Ac(a2-6)]GlcNAc(b1-6)Gal(b1-4)Glc
# Procedure, shortened: as §1
# [20] = target: Gal(b1-4)GlcNAc(b1-3)Gal(b1-4)GlcNAc
# Procedure, shortened: as §1
# [21] = target: Gal4S(b1-4)GlcNAc
# Procedure, shortened: as §1
# [22] = target: Gal6S(b1-3)GlcNAc
# Procedure, shortened: as §1
# [23] = target: GalNAc(b1-3)Gal(a1-6)Gal(b1-4)Glc
# Procedure, shortened: as §1
# [24] = target: GalNAc(b1-4)GlcNAc
# Procedure, shortened: as §1
# [25] = target: GlcA(b1-3)GlcNAc
# Procedure, shortened: as §1
# [26] = target: GlcNAc(a1-4)Gal(b1-4)GalNAc
# Procedure, shortened: as §1
# [27] = target: GlcNAc(a1-4)Gal(b1-4)GlcNAc(b1-3)Gal(b1-4)[Fuc(a1-3)]GlcNAc(b1-3)Gal(b1-4)[Fuc(a1-3)]GlcNAc
# Procedure, shortened: as §1
# [28] = target: GlcNAc(b1-4)[GlcNAc(b1-6)]GalNAc
# Procedure, shortened: as §1
# [29] = target: Man(a1-3)[Man(a1-6)]Man
# Procedure, shortened: as §1
# [30] = target: Neu5Ac(a2-3)Gal(b1-3)[Neu5Ac(a2-3)Gal(b1-4)]GlcNAc
# Procedure, shortened: as §1
# [31] = target: Neu5Ac(a2-3)Gal(b1-4)GlcNAc(b1-3)Gal(b1-4)GlcNAc
# Procedure, shortened: as §1
# [32] = target: Neu5Ac(a2-3)Gal(b1-4)[Fuc(a1-3)]GlcNAc(b1-3)GalNAc
# Procedure, shortened: as §1
# [33] = target: Neu5Ac(a2-6)Gal(b1-4)GlcNAc(b1-2)Man(a1-3)[Man(a1-6)]Man(b1-4)GlcNAc(b1-4)GlcNAc
# Procedure, shortened: as §1
# [34] = target: Neu5Ac(a2-6)Gal(b1-4)GlcNAc(b1-2)Man(a1-6)[GlcNAc(b1-2)Man(a1-3)]Man(b1-4)GlcNAc(b1-4)GlcNAc
# Procedure, shortened: as §1
# [35] = target: Neu5Ac(a2-6)Gal(b1-4)GlcNAc(b1-3)Gal(b1-4)GlcNAc(b1-3)Gal(b1-4)GlcNAc
# Procedure, shortened: as §1
# [36] = target: Neu5Ac(a2-6)Gal(b1-4)GlcNAc(b1-3)GalNAc
# Procedure, shortened: as §1
binder,measurement,setting,value
Gal 2 (Canis lupus) (protein) MSGKFEVMNMDMKLGGTLKIKGKIAGDADGFVINLGQGSDKLNLHFNPRFHESVIVCNSRNWGQEQRDKHMCFSPGSEVKFTVTFENDGFKVKLPDGHQLTFPNRLGHSHLSYLGVQGGLKVSSFKIE,glycan array binding signal (z-score),[1],-0.028
same,glycan array binding signal (z-score),[2],0.019
same,glycan array binding signal (z-score),[3],1.43
same,glycan array binding signal (z-score),[4],0.046
same,glycan array binding signal (z-score),[5],-0.156
same,glycan array binding signal (z-score),[6],0.795
same,glycan array binding signal (z-score),[7],0.409
same,glycan array binding signal (z-score),[8],0.681
same,glycan array binding signal (z-score),[9],15.5
same,glycan array binding signal (z-score),[10],6.28
same,glycan array binding signal (z-score),[11],0.088
same,glycan array binding signal (z-score),[12],-0.339
same,glycan array binding signal (z-score),[13],-0.173
same,glycan array binding signal (z-score),[14],0.082
same,glycan array binding signal (z-score),[15],0.339
same,glycan array binding signal (z-score),[16],0.14
same,glycan array binding signal (z-score),[17],0.051
same,glycan array binding signal (z-score),[18],0.099
same,glycan array binding signal (z-score),[19],-0.068
same,glycan array binding signal (z-score),[20],-0.157
same,glycan array binding signal (z-score),[21],1.7
same,glycan array binding signal (z-score),[22],-0.457
same,glycan array binding signal (z-score),[23],0.131
same,glycan array binding signal (z-score),[24],-0.029
same,glycan array binding signal (z-score),[25],2.91
same,glycan array binding signal (z-score),[26],-0.278
same,glycan array binding signal (z-score),[27],1.2
same,glycan array binding signal (z-score),[28],-0.114
same,glycan array binding signal (z-score),[29],0.15
same,glycan array binding signal (z-score),[30],-0.369
same,glycan array binding signal (z-score),[31],0.01
same,glycan array binding signal (z-score),[32],1.21
same,glycan array binding signal (z-score),[33],-0.076
same,glycan array binding signal (z-score),[34],-0.361
same,glycan array binding signal (z-score),[35],-0.293
same,glycan array binding signal (z-score),[36],0.102
